Screening results: PubChem, The Scripps Research Institute Molecular Screening Center
PLCg1 inh = PLC-gamma1 (human) inhibition, primary screen | purified PLC-gamma1, fluorogenic substrate, fluorescence | inhibition, % at 12.2 µM | actives 0.84% (n = 370,000) | AID 720700; in the data active = inhibition above about 9.5%
ADAM17 inh = inhibitors of human ADAM17. P78536. actives 0.83% (n = 370,000). recombinant ADAM17, EDANS/DABCYL FRET peptide cleavage. inhibition, % at 6.95 µM;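 active = inhibition above the mean of compounds lying between control limits plus 3 SD, set per campaign, cut at about 8.5% in these data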;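 note: 0% = DMSO-only wells as the low control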
Target sequence (P78536 215-824 limits assumed): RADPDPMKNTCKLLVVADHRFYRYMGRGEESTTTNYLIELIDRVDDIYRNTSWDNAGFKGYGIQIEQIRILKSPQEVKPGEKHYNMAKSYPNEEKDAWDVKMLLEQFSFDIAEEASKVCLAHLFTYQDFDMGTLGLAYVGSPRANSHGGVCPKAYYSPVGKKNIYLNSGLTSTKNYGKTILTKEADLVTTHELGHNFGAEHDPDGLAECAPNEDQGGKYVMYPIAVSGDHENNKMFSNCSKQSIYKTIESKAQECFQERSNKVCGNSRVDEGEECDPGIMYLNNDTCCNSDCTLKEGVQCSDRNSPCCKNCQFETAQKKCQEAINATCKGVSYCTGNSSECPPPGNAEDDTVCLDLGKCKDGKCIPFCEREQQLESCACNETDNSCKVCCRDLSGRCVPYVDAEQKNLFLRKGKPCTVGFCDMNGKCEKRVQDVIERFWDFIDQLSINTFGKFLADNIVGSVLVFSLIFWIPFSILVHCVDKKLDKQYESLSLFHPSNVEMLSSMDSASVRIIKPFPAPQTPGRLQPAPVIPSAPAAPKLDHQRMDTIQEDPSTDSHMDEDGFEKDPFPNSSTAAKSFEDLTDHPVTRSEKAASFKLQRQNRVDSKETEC
ADAM10 inh = inhibitors of human ADAM10; O14672; recombinant ADAM10, EDANS/DABCYL FRET peptide cleavage, 3 h; inhibition, % at 7 µM; actives 0.62% (n = 370,000);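 active = inhibition above a per-campaign cutoff equal to the mean of compounds falling between control-based bounds plus 3 SD, cut at about 20% in these data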;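 note: 0% = DMSO wells while the 100% control is not disclosed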
proKLK7 act = proKLK7 (human) activation, primary screen; activation, % at 7 µM; purified proKLK7, EDANS-DABCYL substrate fluorescence; 100% is mature enzyme control, 0% vehicle; actives 0.9% (n = 370,000); P49862;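 active = activation above the mean of all tested compounds plus 3 SD, computed per campaign excluding outliers beyond control limits, cut at about 13% in these data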
PLCb3 inh = PLC-beta3 (human) inhibition, primary screen; Q01970; Purified PLC-beta3, fluorogenic substrate, fluorescence; inhibition, % at 12.2 µM; actives 0.18% (n = 370,000); AID 720704;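 note: 0% = median of compound wells on plate and 100% = full blocker control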
PLCg1 ctr = counter-screen for PLC-beta3 inhibitors: inhibitors of human PLC-gamma1; shares compounds with PLCg1 inh; purified PLC-gamma1, fluorogenic substrate, fluorescence; inhibition, % at 12.3 µM; actives 3.1% (n = 3,300); in the data active = inhibition above about 9.5%
PLCb3 confirm = confirmation of human PLC-beta3 inhibitors. shares compounds with PLCg1 inh. purified PLC-beta3, fluorogenic substrate fluorescence. inhibition, % at 12.3 µM. AID 743261. actives 1% (n = 3,300)
* = called active by the depositor; . = not tested or not shown. A selection: hits, their analogues and other compounds. The true share with any hit is near 2.9%. Cut-off read from the data, not from the text of the source, unless noted: active = inhibition above about 11%; inactive = the rest.

SMILES | PLCg1 inh | ADAM17 inh | ADAM10 inh | proKLK7 act | PLCb3 inh | PLCg1 ctr | PLCb3 confirm
C[C@H](NC(=O)[C@@H]1CSC2c3ccccc3C(=O)N21)C(=O)NCCc1ccccc1 (stereo partly drawn) | 0.9 | -3.5 | -1.7 | 0.1 | -7.0 | . | .
Cc1csc(Nc2nc(N)c(C(=O)Nc3ccccc3)o2)n1 | 13.7* | 8.5 | 4.0 | 0.1 | 10.7* | -0.7 | 4.4
CC(=O)OC1CCC2(C)C(=CCC3C2CCC2(C)C3CC3OC4(CCC(C)CN4)C(C)C32)C1 (stereo not drawn) | 10.8* | 5.3 | -1.7 | -0.1 | 8.4 | -1.8 | -1.5
O=C(CCCN1C(=O)c2ccccc2C1=O)Oc1ccc(F)cc1 | 2.2 | -3.2 | -1.2 | 0.1 | 0.6 | . | .
O=C(Nc1ccccc1)c1ccc(S(=O)(=O)NCc2ccco2)cc1 | 12.6* | 4.5 | 10.0 | 0.3 | 7.3 | 7.8 | 0.8
OCc1nc2ccccc2n1Cc1ccc(Cl)cc1 | 10.2* | 6.0 | 8.6 | -0.6 | 1.4 | -10.2 | -4.7
COc1ccc(OC)c(CN2C(=O)COc3ccccc3C2c2nnnn2C2CCCC2)c1 (stereo not drawn) | -0.2 | -1.0 | 1.0 | -0.7 | 1.8 | . | .
O=C(O)c1ccc(C=Nn2c(-c3ccc(F)cc3)n[nH]c2=S)cc1 | 2.1 | -1.4 | 1.6 | 0.8 | -3.6 | . | .
CCOC(=O)N1C(=O)C[C@](Sc2ccc(OC)cc2)(C(=O)N2CCN(C(C)=O)CC2)[C@H]1c1ccc(OC)cc1 | 0.3 | 0.2 | -8.4 | 0.0 | 2.1 | . | .
COC(=O)[C@]12C[C@H](CC(=O)N3CCN(C(=O)c4ccco4)CC3)C(=O)N(Cc3ccccc3)C1=C[C@H](COCc1ccccc1)O[C@@H]2C | 0.8 | -2.1 | -1.9 | 0.6 | -1.5 | . | .
O=C(/C=C/c1ccccc1)c1ccc(NC2=NCCCS2)cc1 | -2.2 | 5.7 | 13.0 | -0.4 | -0.7 | . | .
O=C(C[n+]1cccc(CNC(=O)c2ccc(OC(F)F)cc2)c1)Nc1cccc(C(F)(F)F)c1 | -0.4 | 1.7 | 3.3 | 0.3 | 11.8* | -3.2 | 4.2
O=C(O)c1ccc(-c2ccccc2)[nH]c1=O | -36.8 | -100.7 | -284.2 | 2.3 | -62.2 | . | .
CC(O)CN(CCC(N)=O)CCC(N)=O (stereo not drawn) | 10.1* | 4.3 | 6.2 | 0.7 | -0.1 | -0.8 | -1.1
CCCCCC(=O)NC(=S)Nc1ccc(Cl)cn1 | 10.3* | 7.0 | 15.3 | 0.4 | 1.2 | -5.4 | -5.5
O=C(/C=C/c1ccco1)NC(=S)Nc1cccc(C(=O)O)c1 | 19.0* | -1.6 | -7.7 | -0.3 | -11.8 | 19.2* | -6.2
COc1ccc(-c2cnnn2-c2ccc(NC(=O)/C=C/c3ccc(OC)c(OC)c3)cc2)cc1 | -25.7 | -4.7 | -9.9 | -12.9 | -33.6 | . | .
O=C(CSc1nnc(-c2ccccc2F)n1Cc1ccco1)Nc1ccccc1-c1ccccc1 | 0.7 | 2.0 | 2.1 | -0.2 | -1.5 | . | .
CCOc1ccc(-n2c(SCC(=O)c3ccccc3Cl)nnc2-c2ccncc2)cc1 | 3.0 | 4.6 | 8.7 | 0.5 | 0.1 | . | .
COC(=O)c1cn(C)c2ccc(S(=O)(=O)N3CCCCC3)cc2c1=O | 12.0* | 1.1 | 11.9 | 0.8 | 5.4 | 7.7 | 2.4
COc1ccc(COC(=O)c2ccc(S(=O)(=O)N3CCCCC3)cc2)cc1OC | 5.2 | -3.3 | -11.6 | 0.0 | -3.1 | . | .
O=C(OCC#CCSc1nnc(-c2cccc3ccccc23)o1)c1ccsc1 | -13.6 | -11.1 | -44.4 | . | -23.0 | . | .
CC1=NN(c2ccccc2)C(=O)C1CCC#N (stereo not drawn) | 1.2 | -2.0 | -3.9 | -0.4 | -1.4 | . | .
C#CNC(=O)C1(CC=C)CCNCC1 | 4.2 | 5.2 | -2.1 | 0.5 | 12.5* | -5.1 | -1.7
O=C(Nc1nc2ccccc2s1)c1cc(-c2ccco2)nc2ccccc12 | -380.0 | -104.6 | -335.1 | 9.2 | -483.5 | . | .
O=C(O)CCC1COc2ccccc2O1 (stereo not drawn) | 11.1* | 4.2 | 2.9 | -0.2 | 10.4 | 1.0 | -2.7
CN1CCN(C(=O)NCC23CC4CC(CC(C4)C2)C3)CC1 | 1.5 | 0.3 | -7.8 | -0.3 | 2.1 | . | .
CN(C)S(=O)(=O)N1CCC(Oc2cccc(C(=O)NCCC3=CCCCC3)c2)CC1 | 10.8* | -0.5 | -8.4 | 0.3 | -9.5 | -11.7 | -1.0
